Reference: PubChem BioAssay (NCI)
Compounds without any hit were thinned out: in the full panel of roughly 83,000, 20% have a hit.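 Cells were grown in 96-well plates and exposed to the test compound at a single concentration for 48 hours; results are reported as percent growth, with values below 10 considered active.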 Values without a mark were called inactive. Calls of active or inactive are those of the source.

system: HL-60(TB) leukemia; assay: NCI-60 one-dose screen, 48 h (100 = growth as untreated, 0 = no growth, -100 = all killed); settings: 10 µM unless noted

Compound | growth
CC(=O)O[C@]1(C(C)=O)CC[C@H]2[C@@H]3C=C(Cl)C4=CC(=O)CC[C@]4(C)[C@H]3CC[C@@]21C | 104%
CN1CCN(CC(=O)N(C)c2ccc(N=C(c3ccccc3)c3c(O)[nH]c4ccc([N+](=O)[O-])cc34)cc2)CC1 | 53.5%
COc1ccc(-c2nnc(N3CCN(C(=O)CN4CCN(c5ccccc5)CC4)CC3)nc2-c2ccc(OC)cc2)cc1 | -58.6% (active)
Cc1ccc(NC(=O)c2sc3nc4c(cc3c2N)C(=O)CCC4)cc1C | -10.6% (active)
O=C(NCCCl)Nc1ncccc1OCc1ccccc1 | 90%
O=C(O)COc1ccc(Cl)c(Cl)c1 | 111%
C/C(Cc1ccc(Cl)cc1)=C(\c1ccc(OCCN2CCCCCC2)cc1)c1ccc(OC(=O)Cc2ccccc2)cc1 | 15.8%
O=C(Nc1ccc(F)cc1F)c1cc(Cl)ccc1O | -31.4% (active)
O=S(=O)(Nc1ccc(Cl)c(Cl)c1)c1ccc(-c2cnc(C3CC3)o2)cc1 | 18.6%
COc1ccc(-c2nn(-c3cccc(NC(=O)c4cccc(C(F)(F)F)c4)c3)cc2-c2ccncc2)cc1Cl | 4.23% (active)
COc1cc(/C=C/c2nnc(-c3cc(-c4ccccc4)n[nH]3)o2)cc(OC)c1OC | 75.1%
Cc1nc(N)sc1C(=O)NCCO | 167%
CC1=C(C(=O)Nc2nc(-c3ccc(Cl)cc3)cs2)[C@H](c2ccc(O)cc2)NC(=O)N1 | 98.7%
Cc1ccc(S(=O)(=O)c2ccccc2)cc1 | 12.8%
Nc1ccccc1-c1ccc([N+](=O)[O-])cc1 | 14.2%
Cc1ccc(NC(=O)c2nc(S(C)=O)oc2-c2ccc(F)cc2)cc1Nc1nccc(-c2cccnc2)n1 (configuration not stated) | 47.3%
O=C1c2ccc3c4c(ccc(c24)C(=O)N1CCCNCc1ccccc1)C(=O)N(CCCNCc1ccccc1)C3=O | -71.3% (active)
COc1cc(-c2cc3cnccc3c3nc(N)c4ccncc4c23)cc(OC)c1OC | 40.4%
COc1ccc(-n2nc(C)c3c(Nc4ccc(NC(=O)Nc5cc(C(F)(F)F)ccc5F)cc4)ncnc32)cc1 | 45.8%

Compound | growth
COc1ccc(/C=C/c2nc3ccccc3c(=O)n2-c2ccc(C#Cc3ccc(C(C)(C)C)cc3)cc2C)c(OC)c1 | 67.4%
O=[N+]([O-])c1ccc(/C=C/C2(CCl)OCCO2)cc1 | 76.2%
O=S(=O)(O)c1cc(O)c2c(N=Cc3ccccc3O)c(S(=O)(=O)O)ccc2c1 | 101%
NS(=O)(=O)Oc1ccc(-c2sc3cc(O)ccc3c2C(=O)c2ccc(OCCN3CCCCC3)cc2)cc1 | 47.7%
O=c1c2c3c(sc2n2cnnc2n1Cc1ccccc1)CCCC3 | 84.3%
CC1(C)[C@@H](O)CC[C@]2(C)[C@H]3CC[C@@H]4[C@H]5[C@H](c6cn(-c7ccccc7)nn6)CC[C@]5(CO)CC[C@@]4(C)[C@]3(C)CC[C@@H]12 | 74.8%
COc1cccc2c1C(=O)c1c(O)c3c(c(O)c1C2=O)C[C@@](O)(C(=O)COC(=O)c1ccccc1)C[C@@H]3OC1CC(N)C(O)C(C)O1 (some centres not stated) | -74.8% (active)
Cc1ccc(-c2nc3nc(-c4ccccc4)nc(N4CCN(S(=O)(=O)c5ccccc5)CC4)c3o2)cc1 | 107%
CC(=O)c1sc2c(c1OC(=O)c1ccc(Cl)cc1Cl)c(=O)n(-c1ccccc1)c(=S)n2-c1ccccc1 | -31.9% (active)
N#Cc1ccc(N2Cc3cc(Cl)ccc3OC3=C2C(=O)N(Cc2ccccc2)C3=O)cc1 | -48.2% (active)
Cc1ccc(-c2nc(/C=C3/C(=O)Nc4ccc(F)cc43)c3ccccn23)cc1 | 110%
CN(Cc1ccccc1)c1nc(Cl)c(C2CC(c3ccccc3)=NN2c2ccccc2)s1 (configuration not stated) | 100%
N#CC1=C(NC=O)Oc2c(ccc3ccccc23)C1c1ccccc1 (configuration not stated) | 18.1%
NNCCc1ccc(NC(=O)CCCc2ccc(C(=O)Nc3ccccc3N)cc2)cc1 | 32.6%
CN(C)CCCNc1c2ccccc2nc2ccccc12 | 72.8%
CCN(CC)CCOc1ccccc1C | 101%
Cc1nc(-c2ccccc2)sc1CC#N | 93.9%
Cn1cc(-c2nc(-c3cn(C)c4ncccc34)cs2)c2cc(F)ccc21 | 30.7%
